Screen size: about 360,000 compounds; about 3,700 (1%) were called active. Not shown: some 2% with an inconclusive outcome.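 Rule for the calls: active = normalized GFP-positive differentiation at or above the plate's own cutoff, the solvent-only control mean plus 3 SD; inconclusive = no clear call, values can overlap the other calls; inactive = the rest.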 Shown is part of a subset that was picked to be rich in actives.
test: induction of myeloid progenitor differentiation, primary screen, cell-based, flow cytometry, MLPCN library (AID 624256); conditions: ER-HoxA9 myeloid progenitors, lysozyme-GFP differentiation, at 10 µM; GFP+ MAC1+ double positive: measured here: differentiation confirmed by MAC1 staining, stronger effect = higher value; normalized GFP-positive differentiation: stronger effect = higher value;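 for GFP+ MAC1+ double positive: cells exposed to compound for four days before flow analysis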;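 for normalized GFP-positive differentiation: cells exposed to compound for four days before flow analysis; 0% = DMSO wells and 100% = fulvestrant positive control at 5 µM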

Row | Compound | GFP+ MAC1+ double positive | outcome | normalized GFP-positive differentiation
1 | Oc1cccc2cc(-c3ccncc3)cnc12 | 0.7% | inactive | –
2 | O=C1NC(O)CCN1C1CC(O)C(CO)O1 (configuration not stated) | 1.3% | inactive | –
3 | Cc1cc(Br)cn2c(Cc3cccc(F)c3)c(-c3cccc(Br)c3)nc12 | 0.6% | inactive | –
4 | COC(=O)C[C@H]1C=C[C@H](NC(=O)c2ccc(F)cc2)[C@@H](CO)O1 | 3.2% | inactive | –
5 | Cc1ccc(Cc2c(-c3ccco3)nc3ccc(Cl)cn23)cc1 | 0.7% | inactive | –
6 | CCc1c(C)sc(NC(=O)c2cccs2)c1C(N)=O | 7.9% | – | 14.1% (active)
7 | Cc1cc(=O)oc(C)c1C(=O)NCCN(C)Cc1ccccc1 | 0.6% | inactive | –
8 | OC(c1ccc(Cl)c(F)c1)c1ncc(-c2ccccc2Cl)[nH]1 (configuration not stated) | 1.3% | inactive | –
9 | CCOC(=O)c1ccn(S(=O)(=O)c2ccc(C)cc2)c1-c1ccccc1 | 1.4% | inactive | –
10 | Cc1ccc2[nH]c3c(=O)n(Cc4ccccn4)cnc3c2c1 | 3% | inactive | –
11 | Cc1nccn1-c1ccc(NC(=O)[C@H]2O[C@@H](n3ccc(=O)[nH]c3=O)[C@H](O)[C@@H]2O)cc1 | 1.7% | inactive | –
12 | CC1=C(C(=O)N(C(C)C)C(C)C)CC(CC(=O)NCC2CCCCC2)C(=O)N1Cc1ccccc1 (configuration not stated) | 0.3% | inactive | –
13 | CC1(C(=O)NS(=O)(=O)c2ccccc2Cl)CCN1C(=O)c1cccc(F)c1 (configuration not stated) | 0.8% | inactive | –
14 | CCOC(=O)c1c(-c2ccccc2)oc2ccc(OCC(=O)NN)cc12 | 1.9% | – | 26.6% (active)
15 | Cc1cccc(CNC(=O)c2sc(=O)n(Cc3ccccc3C)c2C)c1 | 4.1% | inactive | –
16 | C[C@H](NC(=O)CC[C@H]1O[C@@H](n2ccc(=O)[nH]c2=O)[C@H](O)[C@@H]1O)c1cccc2ccccc12 | 1.1% | inactive | –
17 | O=C(NC1CCCCC1)C(c1cc2ccccc2o1)n1c(=O)c(-c2ccco2)nc2ccccc21 (configuration not stated) | 5.6% | inactive | –
18 | Cc1cc(NC(=O)CSc2nc3c(cc2C#N)CCCCC3)no1 | 0% | inactive | –
19 | CC1(C(=O)OCC(=O)Nc2ncc(Cl)cc2Cl)CC1(Cl)Cl (configuration not stated) | 0.3% | inactive | –
20 | CC(C)c1cc(Cn2c3ccccc3c(=O)n2C(C)Cn2cc(C3CC3)nn2)on1 (configuration not stated) | 2.6% | inactive | –
21 | O=S1(=O)CC(N2CCN(CCO)CC2)CN1C1CCCC1 (configuration not stated) | 1% | inactive | –
22 | CCCCNC(=O)C[C@@H]1C[C@@]2(C(=O)OCC)CCC=C2N(Cc2cccc3ccccc23)C1=O | 0.6% | inactive | –

Row | Compound | GFP+ MAC1+ double positive | outcome | normalized GFP-positive differentiation
23 | CCOc1cc(-c2nc3cc(C)ccn3c2NCC2CCCO2)ccc1O (configuration not stated) | 0.6% | inactive | –
24 | Cc1ccc(C)c(S(=O)(=O)N2CCN(C(=O)Nc3ccccc3)CC2)c1 | 0.3% | inactive | –
25 | N#CCCN(C(=O)COC(=O)c1ccc(S(=O)(=O)N2CCCCCC2)cc1)c1ccccc1 | 0.7% | inactive | –
26 | O=C1OCCOC2CCCc3oc(-c4ccccc4)c1c32 (configuration not stated) | 0.1% | inactive | –
27 | CC1(C(=O)NS(=O)(=O)c2cccc(F)c2)CCN1C(=O)Cc1ccc(Cl)cc1Cl (configuration not stated) | 0.9% | inactive | –
28 | COC(=O)[C@]12CCCCC=C1N(Cc1ccc3c(c1)OCO3)C(=O)[C@H](CC(=O)NCc1cccs1)C2 | 0.4% | inactive | –
29 | CCOC(=O)C1=C(CN2CCc3ccccc32)NC(=O)NC1c1cccc([N+](=O)[O-])c1 (configuration not stated) | 1.5% | – | 18.4% (active)
30 | COC(=O)c1ccc2nc(-c3ccccc3)c(Cc3ccc(OC)cc3C)n2c1 | 1.4% | inactive | –
31 | CC(C(=O)O)N1C(=O)c2cccc3cccc1c23 (configuration not stated) | 1.4% | inactive | –
32 | Cc1nc(Nc2ccc3c(c2)OCCO3)c2nnn(Cc3ccccc3Cl)c2n1 | 18.1% | – | 21.9% (active)
33 | Cc1cccc(C)c1NC(=O)COC(=O)c1ccccc1O | 0.5% | inactive | –
34 | N#Cc1c(C(F)(F)F)cc(-c2ccccc2)nc1SCC(=O)N1CCOCC1 | 1.4% | inactive | –
35 | O=C(CCCN1C(=O)CCC1=O)Nc1ccc(Cl)c(C(F)(F)F)c1 | 8.3% | – | 22.8% (active)
36 | COc1ccc(C2OC(CCc3ccccc3)Cc3[nH]c(=S)[nH]c(=O)c32)cc1 (configuration not stated) | 1.5% | inactive | –
37 | CCc1nc2c(OCCOc3ccccc3)cccn2c1N(C)C(=O)c1ccc(OC)cc1 | 0.8% | inactive | –
38 | CC1=C(C(=O)N2CCOCC2)CC(CC(=O)NCc2cccs2)C(=O)N1CCCN1CCCC1=O (configuration not stated) | 1.4% | inactive | –
39 | COC(=O)C[n+]1cccc2ccccc21 | 1% | – | 236% (active)
40 | CCc1nc2ccc(C(=O)NC3CCN(Cc4ccccc4)CC3)cn2c1N(CC)CCOC | 1.3% | inactive | –
41 | Cc1cccc(C)c1NC(=O)C(c1cccc2ccccc12)n1c(=O)c(-c2ccco2)nc2ccccc21 (configuration not stated) | 3.2% | inactive | –
42 | CC(C)CNC(=O)COC(=O)/C=C/c1ccccc1[N+](=O)[O-] | 4.9% | – | 14.3% (active)
43 | CN(C)c1nccc(NCc2ccccc2)c1C#N | 0.2% | inactive | –
44 | Cn1cc(C2OC(=O)c3ccccc32)c2ccccc21 (configuration not stated) | 1.6% | inactive | –

Row | Compound | GFP+ MAC1+ double positive | outcome | normalized GFP-positive differentiation
45 | C=CCn1c2c(c3ccccc31)CCC2 | 1.4% | inactive | –
46 | CC(=O)c1c(C)[nH]c(C(=O)NCCCN2CCCC2)c1C | 0.6% | inactive | –
47 | COCCNC(=O)C1C(=O)Nc2ccccc2C(=O)N1c1ccc2c(c1)OCCO2 (configuration not stated) | 3.1% | inactive | –
48 | CC1(C)OC(=O)C2=C(C[C@@H](C3CCCC3)O[C@@H]2c2ccc(Cl)cc2)O1 | 1.8% | inactive | –
49 | CN1OC[C@@H]2CN(C(=O)c3cccnc3)[C@H](c3ccc(N4CCCCC4)cc3)C[C@@H]21 | 1.2% | inactive | –
50 | CC(=O)Nc1cccc(OCC(=O)/C=C2\N(C)c3ccccc3C2(C)C)c1 | 0.5% | – | 24.3% (active)
51 | Cc1ccc(S(=O)(=O)C(C#N)c2nc3ccccc3nc2N2CCCC2)cc1C (configuration not stated) | 1.7% | – | 59% (active)
52 | COc1ccc(C(c2nnnn2C2CCCC2)N2CCN(C/C=C/c3ccccc3)CC2)cc1 (configuration not stated) | 0.9% | inactive | –
53 | O=C1C(Sc2cccc(F)c2)=C[C@@]2(O)CC[C@@H](O)[C@]1(Sc1cccc(F)c1)[C@H]2O | 2% | inactive | –
54 | CO/N=C/CC(=O)c1ccc(OC)cc1 | 0.8% | inactive | –
55 | CN(C)C(CNC(=O)c1cccc(S(=O)(=O)N2CCc3ccccc3C2)c1)c1ccccc1 (configuration not stated) | 0.7% | inactive | –
56 | CSc1ncccc1C(=O)NC1CCCCCC1 | 4.7% | – | 171% (active)
57 | COC(=O)C1(C(=O)OC)C[C@H](c2ccccc2)N(Cc2ccccc2OC)[C@@H]1c1ccccc1 | 1.5% | inactive | –
58 | Cc1cc(NC(=O)CSc2nc(C(C)C)nc3sc4c(c23)CCC(C)C4)no1 (configuration not stated) | 6.9% | – | 29.7% (active)
59 | CC(C)Nc1nc(NCCOc2ccccc2Cl)c2sccc2n1 | 1% | inactive | –
60 | O=C(/C=C/[C@H]1O[C@@H](n2ccc(=O)[nH]c2=O)[C@H](O)[C@@H]1O)NCc1ccccn1 | 1.5% | inactive | –
61 | C[C@]12c3[nH]c4ccc(Cl)cc4c3CCN1C(=O)[C@@H](CC(=O)NCCCn1ccnc1)C[C@@H]2C(=O)N1CCOCC1 | 0.6% | inactive | –
62 | Cc1cc2oc3ccc(NCCC4CCCN4C)cc3c(=O)c2cc1C (configuration not stated) | 6.6% | – | 73.2% (active)
63 | CN(C(=O)c1cccc([N+](=O)[O-])c1)c1ccccc1C(=O)NCc1ccccc1 | 2.5% | – | 45.3% (active)
64 | Cc1ccc(C(=O)Cn2cccn2)cc1 | 0.3% | inactive | –
65 | Cc1ccc(CNC(=O)CN2CCN(Cc3ccc(Cl)cc3)C2=O)cc1 | 1% | inactive | –
66 | O=C(Nc1ccc2sc3ccccc3c(=O)c2c1)c1ccccc1Cl | 0.3% | – | 12.5% (active)

Row | Compound | GFP+ MAC1+ double positive | outcome | normalized GFP-positive differentiation
67 | COc1cccc2sc3cc(NCC[C@@H]4CCCN4C)ccc3c(=O)c12 | 1.3% | inactive | –
68 | Cn1c(C(=O)NCCCN2CCN(c3cccc(Cl)c3)CC2)cc2c(=O)n(C)c3ccccc3c21 | 11.3% | – | 36.1% (active)
69 | CN(C)C1CN(Cc2cn(Cc3ccccc3)nn2)S(=O)(=O)C1 (configuration not stated) | 1.6% | inactive | –
70 | CC1(C(=O)NS(=O)(=O)c2ccccc2)CCN1C(=O)c1ccccc1 (configuration not stated) | 0.9% | inactive | –
71 | NCCCCC(C(=O)O)N(C(=O)OCc1ccccc1)C(=O)OCc1ccccc1 (configuration not stated) | 0.9% | inactive | –
72 | CCOC(=O)[C@]12CCCC=C1N(Cc1cccc3ccccc13)C(=O)[C@H](CC(=O)NCC13CC4CC(CC(C4)C1)C3)C2 | 2.1% | inactive | –
73 | O=C(NCc1cccnc1)c1cc(C2CCCN(C(=O)CCCc3ccccc3)C2)on1 (configuration not stated) | 0.8% | inactive | –
74 | N#C/C(=C/c1ccc(N2CCCCC2)o1)C(=O)NCCc1c[nH]c2ccccc12 | 3.1% | – | 118% (active)
75 | N#CCCN(C(=O)COC(=O)c1ccc2c(c1)OCCO2)c1ccccc1 | 0.7% | inactive | –
76 | Cc1cc(Br)cn2c(Cc3ccsc3)c(-c3ccc(C#N)cc3)nc12 | 2% | inactive | –
77 | CC1(C(=O)NS(=O)(=O)Cc2cccc(Cl)c2)CCN1C(=O)Cc1ccc(Cl)cc1Cl (configuration not stated) | 0.5% | inactive | –
78 | O=C(Nc1ccccc1N1CCOCC1)c1ccncc1 | 1.1% | inactive | –
79 | CCCNC(=O)C1(C)CCN(C(=O)c2cc(F)ccc2C)C1 (configuration not stated) | 1.2% | inactive | –
80 | FC(F)(F)c1cccc(-c2nc3ccccc3n2C(c2ccccc2)c2nc3ccccc3[nH]2)c1 (configuration not stated) | 3.2% | inactive | –
81 | COc1ccc2c(c1)c1ncn(Cc3ccccn3)c(=O)c1n2C | 0.7% | inactive | –
82 | Cc1ccc(NC(=O)C(C)OC(=O)C2CC3CCCC(C2)C3=O)cc1S(=O)(=O)N1CCOCC1 (configuration not stated) | 0.8% | inactive | –
83 | Cc1ccc(S(=O)(=O)NCCNC(C)c2ccc(Br)cc2)cc1 (configuration not stated) | 1% | inactive | –
84 | CCOC(=O)/C=C/C(=O)OCC(=O)NC(c1ccccc1)c1ccccc1 | 0.4% | inactive | –
85 | N#Cc1ccc(-c2nc3c(Cl)cc(C(F)(F)F)cn3c2Cc2ccccc2C(F)(F)F)cc1 | 1.3% | inactive | –
86 | CC(C)N1C(=O)c2ccccc2NC(=O)C1C(=O)NCc1cccs1 (configuration not stated) | 2.7% | inactive | –

From PubChem BioAssay AID624256 (NMMLSC, 2012)
